Abeta yeast res: A-beta toxicity reversal in yeast; 0.063% of 410,000 active; Potency, µM (top dose mostly 46.1 µM), actives largely listed as activators; yeast expressing A-beta42, growth rescue, OD600, 48 h; response scale: 0% DMSO, 100% iron-clioquinol control; note: potency is the fitted concentration of half-maximal effect; nearly all actives have a fitted effect of over 55% in size
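Growth rescue measured by 600 nm absorbance after 48 h yeast culture at 30 C with compound. Values normalized between DMSO and an equimolar ferric chloride plus clioquinol control.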
pAkt inh: Akt phosphorylation inhibition. Neuro2A IGF-stimulated pAkt S473 HTRF, 20 min; stronger effect = lower value. activity change, % for hits at 50 µM. 0.32% of 360,000 active; in the data active = activity change below about -80%; inconclusive = mostly about -51% to -80%; note: % is set by controls: 0 for no effect and ±100 for the full control effect
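Neuro2A cells (4,500/well, DMEM with 0.5% FBS) were treated with compound at a single 50 µM final concentration, stimulated with 6 nM IGF for 20 min at 37 °C, and lysed. Phospho-Akt Ser473 was read by HTRF as 665/615 ratio ×10^4.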
aSyn yeast inh: rescues yeast growth from alpha-synuclein toxicity. Yeast expressing alpha-synuclein, growth rescue, BacTiter-Glo, 24 h. Potency, µM (highest dose often 46.1 µM), for the others: at the top dose growth rescue (activation), usual class: activators. 0.14% of 370,000 active. AID 652106; note: potency is the fitted concentration of half-maximal effect; % of control where 0% means no effect; nearly all actives have a fitted effect of over 65% in size
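Rescue of yeast growth: cells expressing toxic alpha-synuclein, induced in galactose at OD600 0.02, incubated with compound 24 h at 30 C. ATP luminescence quantified growth; inhibitors of toxicity appear as activators.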
FUS yeast rescue: FUS proteinopathy suppression in yeast | Potency, µM (series often up to 76.6 µM), hits mostly activators | S. cerevisiae FUS-expressing, growth rescue, OD600, 24 h | AID 1347120 | 0.24% of 390,000 active;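 note: potency is the fitted concentration of half-maximal effect; plate controls were DMSO vehicle for no effect and reference control for full effect; nearly all actives have a fitted effect of over 55% in size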
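Quantitative HTS measuring growth restoration of FUS-toxic yeast. Galactose-induced cells (OD 0.005) were exposed 24hr at 30C to compounds at several concentrations, then absorbance at 600 nm was recorded.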
TDP-43 yeast inh: rescues yeast growth from TDP-43 toxicity. TDP-43 expressing yeast growth rescue, BacTiter-Glo, 24 h. Potency, µM (titrated, usually from 46.1 µM), inactives show top-dose growth rescue (activation), usual class: activators. 1.8% of 410,000 active. AID 652104; note: potency is the fitted concentration of half-maximal effect; % of control where 0% means no effect; nearly all actives have a fitted effect of over 50% in size
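Galactose-induced TDP-43 yeast, OD600=0.02, compound pinned; 24 hr, 30 deg C; BacTiter-Glo luminescence for growth. Inhibitors of TDP-43 toxicity read as activators.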
* marks the source's active call; other numbers are inactive results; i = inactive; ? = inconclusive; · = not tested or not shown. Most compounds without a hit are left out; they make up all but 2.3% or so of the library. Unless noted, calls come from the whole dose curve; as a rule, active = well fitted curve in the direction sought with a large enough effect; inconclusive = small, poorly fitted or top-dose-only effect, or another doubt; inactive = no such curve, though single readings can be large; an effect the other way counts as inactive or inconclusive.

SMILES | Abeta yeast res | pAkt inh | aSyn yeast inh | FUS yeast rescue | TDP-43 yeast inh
CCCNC(=O)c1ccc2c(c1)nc1n2CCCCC1 | i | · | · | i | 1%
CC(C)(C)OC(=O)N1CCCN(C(c2cc3ccccc3o2)c2nnnn2C(C)(C)C)CC1 (configuration not stated) | i | i | -7% | 16µM* | ?
O=C(NNC(=S)NC(=O)c1ccco1)c1ccc(F)cc1 | i | i | 30% | i | ?
COc1ccc(-n2c(SCC(=O)Nc3cc(C)c(NC(=O)c4ccccc4)cc3OC)nnc2-c2ccco2)cc1 | · | · | · | 11µM* | ·
Cc1c(Cl)cccc1NC(=O)CCS(=O)(=O)c1ccc2c(c1)CC(C)N2C(=O)C1CC1 (configuration not stated) | i | · | · | i | 12%
COc1cccc(C(=O)NC(=S)Nc2ccccc2N2CCOCC2)c1 | i | i | 16% | · | 13µM*
Cc1ccc(C(=O)O/N=C(\N)c2cccnc2)cc1[N+](=O)[O-] | i | i | -11% | i | 25%
Cc1[nH]c2ccccc2c1SCCNC(=O)c1ccccc1F | 14µM* | · | · | i | 14µM*
CCc1cccc(C)c1NC(=O)C1CCN(c2nnc(C)c3c(C)n(-c4ccccc4)nc23)CC1 | i | · | · | i | 17%
CC(C)(C)C(=O)C1=C(O)C(=O)N(Cc2ccccc2)C1c1ccccc1Cl (configuration not stated) | i | i | 12% | i | 13µM*
COC(=O)c1ccc2nc(-c3ccc(OC)c(OC)c3)c(Cc3ccc(C)cc3)n2c1 | i | i | 6% | i | 22µM*
CCOc1ccc(/C=C(\C#N)C(=O)c2c(C)[nH]c3ccccc23)cc1OC | i | i | -19% | i | 20µM*
S=c1nc(C2CCCCC2)n(-c2ccccc2)[nH]1 | 13µM* | i | -4% | i | 3%
C=C1C(=O)[C@]23C[C@H]1CCC2[C@@]1(C)C(C[C@@H]3O)[C@](C)(C(=O)OC)CC[C@@H]1O (some centres not stated) | i | i | -51% | i | 3.2µM*
Cc1ccc(S(=O)(=O)Nc2cccc(-c3ccc(N4CCCCCC4)nn3)c2)cc1C | · | i | 0% | 22µM* | -3%
COc1ccc(N2CCN(C(=O)c3cn(C)c(=O)c4c3c3ccccc3n4C)CC2)cc1 | i | i | 9% | i | -24%
O=C1CC(c2ccc(O)cc2)Oc2cc(O)cc(O)c21 (configuration not stated) | i | i | 2% | i | 9%
Fc1ccc(-n2ncc3c(NCCC4=CCCCC4)ncnc32)cc1 | i | · | · | i | ?
O=C(Cn1c(-c2cccs2)cc2cc(F)ccc21)NCCc1ccc(Cl)cc1 | i | · | · | i | 17%
CC(C)(C)NC(=O)C(c1cc2ccccc2o1)n1c(=O)c(-c2cc3ccccc3[nH]2)nc2ccccc21 (configuration not stated) | ? | i | 8.9µM* | ? | 12%
Cc1cccc(-n2cnc3cc(C(=O)N4CCc5ccccc54)ccc32)c1 | i | i | 24% | · | 13µM*
CN(CCCc1cnc[nH]1)C(=S)NCCCN(Cc1ccc(Cl)cc1)c1ccc(Br)cn1 | · | · | -19% | · | ·
N/C(Cc1cccc2ccccc12)=N\OC(=O)COc1ccccc1 | i | i | -24% | · | 22µM*
CCN(Cc1ccccc1)C(=S)NC(=O)c1ccccc1Br | 10µM* | i | 12% | i | 24%
CCOCc1nnc(NC(=O)c2cc(Cl)ccc2OC)s1 | i | i | 11% | i | 13µM*
SMILES | Abeta yeast res | pAkt inh | aSyn yeast inh | FUS yeast rescue | TDP-43 yeast inh
N#Cc1c(-c2ccc([N+](=O)[O-])cc2)nc2n(c1=O)CCS2 | i | i | -3% | i | 4%
Cc1nc(SC(C(N)=O)c2ccccc2)c(C#N)c(C)c1C (configuration not stated) | i | i | 1% | i | 3%
CC1(C)Cc2nc3sc4c(N(CCO)CCO)ncnc4c3cc2CO1 | i | i | -2% | i | -7%
COc1cc(OC)c(NC(=O)N2CCSc3ccccc32)cc1Cl | i | · | · | i | -3%
Cc1cccc(Cc2c(C)nc3nc(SCC(=O)NCc4ccccc4)nn3c2C)c1 | i | · | · | ? | 5%
CCOCCn1c(SCCc2ccccc2)nc2c1c(=O)[nH]c(=O)n2C | i | i | -2% | i | 27%
O=C1C(=O)N(Cc2ccccc2)C(=O)N1CCN1C(=O)c2ccccc2C1=O | i | i | 0% | i | 13%
CCOC(=O)Cc1ccc(Nc2nc3cc(-c4sccc4C)sc3c(=O)n2C)cc1 | i | i | 11% | i | 20%
Cc1cc(C)c(S(=O)(=O)NCCc2sc3nc(-c4ccc(F)cc4)nn3c2C)c(C)c1 | ? | · | · | i | 20µM*
COc1ccc(S(=O)(=O)N2CCC(c3nnc(-c4ccccc4C)o3)CC2)c(OC)c1 | i | · | · | 32µM* | 0%
CCSc1nnc(NC(=O)CSc2nccn2-c2cc(C)cc(C)c2)s1 | i | i | 4% | i | 23%
CCS(=O)(=O)c1ncc(Cl)c(C(=O)NCc2ccc(OC)cc2)n1 | i | · | · | i | ?
O=C1CC(Sc2ccc(Cl)cc2)C(=O)N1c1ccc2c(c1)OCCO2 (configuration not stated) | i | i | 26% | i | 11µM*
O=[N+]([O-])c1ccc(C=NN2CCOCC2)s1 | i | i | 2% | i | 11µM*
COc1ccc(NC(=O)CCSc2ccc3ccccc3n2)cc1 | i | i | -3% | · | 30%
COc1ccc(Cl)cc1NC(=O)CSc1nc2ccccc2nc1N1CCCCC1 | i | · | · | i | 19%
COc1cccc(C2CC(c3c(-c4ccccc4)c4cc(Cl)ccc4[nH]c3=O)=NN2S(C)(=O)=O)c1OC (configuration not stated) | i | · | 14% | 35µM* | -2%
COC(=O)[C@]1(C)N[C@H](CN(C)S(=O)(=O)c2ccc(-c3ccccc3)cc2)[C@@H]2C(=O)N(C)C(=O)[C@@H]21 | i | i | 3.2µM* | i | -2%
O=C(c1ccc2c(c1)OCCO2)C1CCN(C(=O)c2ccc(F)c(F)c2)CC1 | i | · | 2% | i | 11µM*
O=C(NCc1ccccc1Cl)c1cccc(C(F)(F)F)c1 | i | i | 7% | i | 35µM*

Source: PubChem BioAssay
